LASV entry inh: Lassa virus entry inhibition. Lassa virus pseudotype entry inhibition, cell reporter. Potency, µM (series often up to 37.9 µM), inactives show at the highest dose activity change, negative = inhibition, most hits filed as inhibitors. actives 1.2% (n = 300,000); calls by dose curve; tested in HEK293 cells; further: potency means the concentration at half of the fitted maximal effect; on the % scale 0 is the no-effect control and ±100 the full control effect; nearly all actives have a fitted effect of over 50% in size
FMDV inh: foot and mouth disease virus antiviral activity; FMDV antiviral cell-based qHTS; Potency, µM (highest dose often 57.9 µM), without a hit: at the highest dose activity change, negative = inhibition, hits mostly inhibitors; actives 1.2% (n = 410,000); AID 1159524; calls by dose curve; tested in HEK293T cells; further: read-out not given here; potency means the concentration at half of the fitted maximal effect; on the % scale 0 is the no-effect control and ±100 the full control effect; nearly all actives have a fitted effect of over 45% in size
MARV entry inh: blocks Marburg virus binding to or entry into cells; Marburg virus pseudotyped entry inhibition, cell reporter; Potency, µM (top dose mostly 37.8 µM), without a hit: at the top dose activity change, negative = inhibition, usual class: inhibitors; actives 1.8% (n = 300,000); AID 540276; calls by dose curve; tested in HEK293 cells; further: potency means the concentration at half of the fitted maximal effect; on the % scale 0 is the no-effect control and ±100 the full control effect
HCV inh: inhibitors of hepatitis C virus infection; Huh7.5.1 HCVcc-Cre infection, luciferase reporter, 44 h; Potency, µM (highest dose often 41.8 µM), for inactives: at the top dose activity change, negative = inhibition, hits mostly inhibitors; actives 3.4% (n = 340,000); AID 651820; active means well fitted inhibition curve with a large enough effect; inconclusive means small, poorly fitted or top-dose-only effect, or another doubt; inactive means no such curve, though single readings can be large or run the other way; further: potency means the concentration at half of the fitted maximal effect; on the % scale 0 is the no-effect control and ±100 the full control effect
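Infectious HCV cell culture screen: compound-treated cells (1,000/well, pre-plated 4 h) are infected with HCVcc-Cre at roughly 0.5 moi and grown 44 h. Infection is quantified by luciferase signal after 15 min substrate incubation at room temperature.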
HCMV antiviral: inhibitors of human cytomegalovirus; HFF cells, HCMV-luciferase reporter, 72 h; hits give low values; activity change, negative = inhibition, % at 57.5 µM; actives 4.5% (n = 410,000); AID 1259415; in the data active means activity change below about -60%; inconclusive means no clear call, values can overlap the other calls; inactive means above about -39%; further: on the % scale 0 is the no-effect control and ±100 the full control effect
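Inhibition of viral replication was scored as loss of reporter luminescence in HFFs infected with HCMV-luciferase (MOI 1 PFU/cell) for 72 h; compounds tested at 2 doses, normalized to buffer and Salinomycin controls.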
SARS PLpro yeast: SARS-CoV PLP inhibition in yeast | actives 0.19% (n = 330,000) | Potency, µM (highest dose often 32.9 µM), for inactives: top-dose activity, positive = growth rescue, most hits filed as activators | S. cerevisiae expressing SARS-CoV PLpro, growth rescue; calls by dose curve; further: potency means the concentration at half of the fitted maximal effect; 0% is about no effect; nearly all actives have a fitted effect of over 55% in size
Numbers without * were called inactive; ? = inconclusive; . = no result given; ! = not active in a repeat; [ ] = remark or other dose. Hits are enriched below; roughly 8% of the tested compounds scored in any of these assays.

SMILES	LASV entry inh	FMDV inh	MARV entry inh	HCV inh	HCMV antiviral	SARS PLpro yeast
Cc1cccc2c(N3CCCC3)nc(CNS(=O)(=O)c3ccccc3Cl)nc12	.	-7%	.	.	.	.
O=C(CSc1ccc2c(c1)OCCO2)Nc1ccc(Cl)cn1	?	-3%	9%	-22%	-86*	6%
O=c1c(Cl)c(Cl)cnn1Cc1nnc(-c2ccccc2Br)o1	-17%[46.1 µM]	?	?	?	-99*	-11%
CC(=O)c1c(C)[nH]c(C(=O)COc2cc(C)ccc2C(C)C)c1C	?	-14%	?	5.6µM*	?	-3%
NC1=C(Br)C(=O)c2ncccc2C1=O	?	4µM*	2.5µM*	?	-102*	.
CCOC(=O)c1c(C)n(-c2ccc(C)cc2)c2ccc(O)c(CN(C)C)c12	?	-17%	?	-7%	-88*	0%
O=C(CSc1nc2ncc(Br)cc2[nH]1)c1cccc([N+](=O)[O-])c1	-17%	8%	-24%	-26%	-2	-18%
CCN(CC)c1nc(-c2ccc(C(C)(C)C)cc2)nc2ccccc12	13µM*	?	.	.	-15	.
CSCCC(NC(=O)c1ccccc1)C(=O)NNC(=O)c1ccccc1 (stereo unspecified)	.	2%	.	3%	-62*	0%
O=C([O-])c1ccc(-[n+]2c(-c3ccccc3)cc(-c3ccccc3)cc2-c2ccccc2)cc1	.	-23%	.	-1%	18	0%
Cc1cccc2c(=O)cc(C(F)(F)F)[nH]c12	-3%[46.1 µM]	?	0%[46.1 µM]	-11%	-5	-7%
COc1cccc(N2CCN(C3C(=O)c4ccccc4N3C(C)=O)CC2)c1 (stereo unspecified)	7%[46.1 µM]	-10%	.	.	0	.
CCCOc1ccc(C(=O)NNC(=S)NC(C)=O)cc1	?	10%	?	?	-94*	-13%
CS(=O)(=O)Nc1cccc(Nc2nccc3[nH]c(-c4cccc(C(F)(F)F)c4)cc23)c1	.	.	.	.	-7	.
CN(CC(=O)Nc1nc2ccccc2s1)S(=O)(=O)c1ccc(Br)cc1	-14%[14.3 µM]	35µM*	-12%	?	1	4%
O=C(Nc1ccc([N+](=O)[O-])cc1)Nc1ccon1	-9%[46.1 µM]	-22%	?	-1%	-86*	5%
COc1ccc(Nc2nc(NCC3CCCO3)c3ccccc3n2)c(OC)c1 (stereo unspecified)	-26%	?	?	10µM*	-91*	0%
COC(=O)[C@@H](Cc1ccccc1)N(Cc1ccccc1)S(=O)(=O)N(Cc1ccccc1)[C@H](Cc1ccccc1)C(=O)OC	.	?	.	-14%[8.37 µM]	-96*	-2%
COc1ccc2[nH]cc(CCN3C(=O)CCC3=O)c2c1	-8%	-8%	8%	6%	-10	4%
CNCCNC[C@H](Cc1cccc2ccccc12)NCCc1ccccc1	.	-20%	.	?	-100*	-5%
CCN(c1ccccc1)S(=O)(=O)c1ccc(Oc2ccc(C(C)=O)cc2OC)nc1	.	-29%	.	13µM*	-38	-5%
CC(C)c1ccc(C(=O)N(c2ccccn2)C(C)c2ccco2)cc1 (stereo unspecified)	?	118%	1%	-9%	12	0%
Cc1cc(C)nc(N(C#N)Cc2ccc(Cl)cc2)n1	1%	7%	2%[46.1 µM]	5%	-62*	0%
C1CCC(C(CC2CCCCN2)C2CCCCC2)CC1 (stereo unspecified)	18µM*	-25%	?	?	-99*!	-5%
Cc1c(Cl)cccc1-c1ccc(C(=O)Nc2ccc3oc(-c4cccnc4)nc3c2)o1	21%[46.1 µM]	?	.	.	?	.
SMILES	LASV entry inh	FMDV inh	MARV entry inh	HCV inh	HCMV antiviral	SARS PLpro yeast
COc1ccc(C(=O)Nc2ccc3nc(C)sc3c2)cc1S(=O)(=O)N1CCOCC1	.	0%	.	.	-21	.
Cc1ccc(C)c2c1[nH]c1ccccc12	-5%	-1%	7%	7.9µM*	22	-4%
COC(=O)CSc1nnc(NC(=O)c2ccc3c(c2)OCO3)s1	.	-10%	.	17%	88	-1%
O=C(CCC(=O)N(CC(=O)NC1CCCC1)c1cccc(F)c1)Nc1nccs1	2%[46.1 µM]	10%	11%[46.1 µM]	-12%	6	3%
O=C(/C=C/c1cccc(Cl)c1)c1ccc([N+](=O)[O-])o1	.	11µM*	.	2.5µM*	-100*	5%
OC(CN1CCCCC1)c1ccc2c3c(cccc13)CC2 (stereo unspecified)	0%[46.1 µM]	-19%	?	?	-5	.
CCOC(=O)N1CCN(C(=O)c2ccc3c(c2)ncn3C2CCCC2)CC1	5%	.	0%	22%	-62*	-3%
O=C(N/N=C/c1ccc[nH]1)c1ccc(COc2cccc3cccnc23)cc1	?	8.9µM*	?	0.79µM*	-97*	0%
CCn1c2c(c(=O)n3ncc(C(=O)Nc4ccc(OC(F)(F)F)cc4)c13)CN(Cc1ccc(OC)cc1)CC2	8%[46.1 µM]	-23%	.	.	0	.
COC(=O)Cc1c(C)c2ccc(OCC(=O)N3CCCC3)c(C)c2oc1=O	13%	-22%	-21%	?	6	5%
Cn1cc(CN2CCCC(C(=O)c3ccc(-c4ccccc4)c(F)c3)C2)cn1 (stereo unspecified)	-21%	-25%	?	?	-13	-1%
CCCNC(=O)c1oc2ccc3c(c2c1C)C(=O)CC(C)(C)O3	-20%	2%	?	10µM*	9	-8%
CCc1ccccc1N1CC(C(=O)Nc2cc(C)on2)CC1=O (stereo unspecified)	-7%	13%	-11%[46.1 µM]	-6%	3	-2%
Cc1ccc(S(=O)(=O)CCSc2ccc(C(F)(F)F)cn2)cc1	.	-15%	.	2%	27	0%
Cc1cc(C)cc(-n2ccnc2SCC(=O)Nc2nnc(C)s2)c1	-21%[46.1 µM]	0%	.	.	-5	.
Cc1ccccc1C1(CC(=O)N2CCCCC2c2cccnc2)CC(=O)N(C2CCCC2)C1=O (stereo unspecified)	.	26%	.	.	.	.
CCc1cc([N+](=O)[O-])cc(CC)c1N	10%	-23%	5%[46.1 µM]	11µM*	-20	1%
O=C(C#Cc1ccccc1)Nc1ccccc1F	.	13%	.	?	-96*	-11%
